Only some compounds are listed: those with a hit (about 6.9% of all), similar ones and a draw of the others.
VDR inhibitor: inhibitors of human vitamin D receptor; 400,000 compounds, 0.93% hits; VDR-SRC2-3 peptide fluorescence polarization, 2 h; Potency, µM, for the others: max response, negative = inhibition, most hits filed as inhibitors; AID 504847; further: on the % scale 0 is the no-effect control and ±100 the full control effect
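After 23 nl compound addition and a short centrifugation, plates sat for 2 hours at ambient temperature; polarization of fluorescence then indicated loss of VDR binding to peptide SRC2-3.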
JMJD2A Tudor inh: blocks the human JMJD2A Tudor domain; AlphaScreen JMJD2A-Tudor / H3K4me3 peptide binding; Potency, µM (doses to about 114 µM), without a hit: at the top dose activity change, negative = inhibition, hits mostly inhibitors; 390,000 compounds, 4.4% hits; further: on the % scale 0 is the no-effect control and ±100 the full control effect; nearly all actives have a fitted effect of over 50% in size
Target sequence (O75164 whole entry, looked up, the tested form may be a part): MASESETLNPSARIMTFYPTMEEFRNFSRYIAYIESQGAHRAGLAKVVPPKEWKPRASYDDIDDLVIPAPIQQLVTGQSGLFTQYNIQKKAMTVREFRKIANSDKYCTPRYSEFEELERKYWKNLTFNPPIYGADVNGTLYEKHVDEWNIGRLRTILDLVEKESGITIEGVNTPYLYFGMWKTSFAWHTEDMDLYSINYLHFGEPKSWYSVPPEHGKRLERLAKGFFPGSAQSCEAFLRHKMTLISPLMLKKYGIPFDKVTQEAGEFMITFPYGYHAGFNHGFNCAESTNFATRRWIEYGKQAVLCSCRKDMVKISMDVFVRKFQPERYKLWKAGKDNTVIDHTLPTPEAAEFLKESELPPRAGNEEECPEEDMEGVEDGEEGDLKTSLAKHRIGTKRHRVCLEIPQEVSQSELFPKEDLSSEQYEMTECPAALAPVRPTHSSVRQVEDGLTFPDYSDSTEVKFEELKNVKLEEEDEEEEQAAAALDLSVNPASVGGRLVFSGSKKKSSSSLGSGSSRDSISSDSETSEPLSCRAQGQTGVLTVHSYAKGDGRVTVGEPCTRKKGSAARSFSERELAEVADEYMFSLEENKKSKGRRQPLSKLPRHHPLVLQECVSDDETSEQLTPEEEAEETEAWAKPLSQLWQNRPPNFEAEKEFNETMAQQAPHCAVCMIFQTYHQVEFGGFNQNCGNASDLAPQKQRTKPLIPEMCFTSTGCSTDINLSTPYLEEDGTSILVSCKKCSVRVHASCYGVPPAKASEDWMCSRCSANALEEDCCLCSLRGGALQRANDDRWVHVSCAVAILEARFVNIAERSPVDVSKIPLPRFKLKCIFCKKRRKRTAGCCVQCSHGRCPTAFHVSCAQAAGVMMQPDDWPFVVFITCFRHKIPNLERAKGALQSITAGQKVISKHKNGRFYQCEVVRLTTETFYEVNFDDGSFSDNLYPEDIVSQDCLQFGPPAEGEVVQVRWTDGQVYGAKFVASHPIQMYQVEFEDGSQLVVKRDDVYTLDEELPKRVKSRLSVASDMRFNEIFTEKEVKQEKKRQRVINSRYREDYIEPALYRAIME
HP1b chromo inh: HP1-beta chromodomain-methylated histone interaction inhibition; P83916; AlphaScreen HP1-beta / biotin-H3K9me3 peptide binding; Potency, µM (highest dose often 114 µM), without a hit: at the top dose activity change, negative = inhibition, most hits filed as inhibitors; 390,000 compounds, 0.56% hits; AID 540317; further: nearly all actives have a fitted effect of over 70% in size
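HP1-beta protein (50 nM final) preincubated 30 min at room temperature with biotinylated H3(1-18)K9me3 peptide (50 nM) in PBS pH 7.4, 0.01% Tween-20, then compound added for 30 min. AlphaScreen streptavidin donor/nickel chelate acceptor beads (10 ug/mL final), 30 min dark, luminescence read.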
PLK1 PBD block: inhibitors of human PLK1 polo-box domain binding; P53350; Plk1 PBD binding of FITC phosphopeptide, fluorescence polarization; Potency, µM, without a hit: max response, negative = inhibition, hits mostly inhibitors; 360,000 compounds, 2.8% hits; AID 720504; further: series mostly up to about 57 µM; on the % scale 0 is the no-effect control and ±100 the full control effect; nearly all actives have a fitted effect of over 65% in size
L3MBTL1 inh: L3MBTL1 (human) inhibition; 230,000 compounds, 0.66% hits; AlphaScreen L3MBTL1–H3K9me1 peptide binding; AID 485360; Potency, µM (highest dose often 57.1 µM), for the others: at the top dose activity, negative = inhibition, usual class: inhibitors; further: on the % scale 0 is the no-effect control and ±100 the full control effect; nearly all actives have a fitted effect of over 60% in size
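AlphaScreen proximity signal between nickel-chelate acceptor and streptavidin donor beads (final 10 ug/mL) reports binding of 50 nM L3MBTL1 to 75 nM biotin-H3 K9me1 peptide; complex incubated with compounds 30 min at room temperature; cefsulodin titration as control.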
BAZ2B inh: BAZ2B (human) inhibition | 360,000 compounds, 4.4% hits | Potency, µM (top dose mostly 114 µM), for the others: at the top dose activity change, negative = inhibition, usual class: inhibitors | AlphaScreen BAZ2B-H3K14Ac peptide displacement | Q9UIF8; further: on the % scale 0 is the no-effect control and ±100 the full control effect; nearly all actives have a fitted effect of over 60% in size
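Multi-concentration screen (max 110 uM) measuring displacement of acetylated histone H3 peptide from BAZ2B by AlphaScreen, using 50 nM protein, 50 nM peptide and 10 ug/mL streptavidin donor plus Ni-chelate acceptor beads.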
The depositor's hits bear a star; ? = inconclusive; nt = not tested or not shown; ! = repeats disagree; [ ] = remark or other dose. The call rests on the fitted dose curve; in most records, active means well fitted curve in the direction sought with a large enough effect; inconclusive means small, poorly fitted or top-dose-only effect, or another doubt; inactive means no such curve, though single readings can be large; an effect the other way counts as inactive or inconclusive. Potency means the concentration at half of the fitted maximal effect.

SMILES	VDR inhibitor	JMJD2A Tudor inh	HP1b chromo inh	PLK1 PBD block	L3MBTL1 inh	BAZ2B inh
CC(C)CCOP(=O)(c1ccc(N(C)C)cc1)C(O)c1ccc(Cl)cc1Cl (configuration not stated)	-12%	?	?	1%	nt	?
Cn1c(=O)n(C)c2cc(CNCCc3ccc(F)cc3)ccc21	16%	-19%	16%	nt	nt	-4%
CC(=O)CC(c1ccccc1)c1c(O)c2cccc(O)c2oc1=O (configuration not stated)	3%	nt	nt	nt	nt	nt
CCOC(=O)Cn1c(-c2ccccc2)ccc(C#N)c1=O	-2%	48%	91%	3%	29%	43%
CCCCC/C=C\C/C=C\C/C=C\C/C=C\CCCC(=O)NCCCC(=O)O	28µM*	nt	nt	nt	nt	nt
Cc1cccc(C)c1OCc1n[nH]c(=S)n1N	1%	18µM*	-18%	?	3%	?
O=C(O)c1ccc(Cl)nc1	-2%	?	26%	19µM*	10%	-9%
CCc1ccc(N2C(=O)NC(=O)/C(=C/c3ccsc3)C2=O)cc1	nt	nt	nt	nt	nt	2%
O[N+]1=CC=CCC1=S.On1ccccc1=S.[Zn]	45µM*	nt	nt	nt	nt	nt
C=CCN	12%	nt	nt	nt	nt	nt
O=[N+]([O-])/C=C/c1ccc2c(c1)OCO2	7.1µM*	nt	nt	nt	nt	nt
CN1c2ccccc2C(NCCCCCCC(=O)O)c2ccc(Cl)cc2S1(=O)=O (configuration not stated)	1%	nt	nt	nt	nt	nt
Cc1ccc(/C=C2\C(=O)NC(=O)N(Cc3ccccc3Cl)C2=O)o1	105%	-14%	17%	0.84µM*	-25%	32µM*
Cc1ccc(N2C(=O)NC(=O)/C(=C\C=C\c3ccco3)C2=O)cc1C	?	?	?	1.5µM*	?	45µM*
CCN1CCN(Cc2cc(Br)ccc2O)CC1	-8%	-7%	11%	-2%	nt	?
COC(=O)COc1ccc(C[C@@H](C)NC[C@H](O)c2cccc(Cl)c2)cc1	5%	nt	nt	nt	nt	nt
CCN(CCCl)c1cc(CN(C)C)cc(NC(=O)c2ccc(C(=O)Nc3cc(CN(C)C)cc(N(CC)CCCl)c3)cc2)c1	29%	13µM*	10µM*	-3%	nt	nt
COc1ccc(NC(c2ccccc2)P(=O)(Oc2ccccc2)Oc2ccccc2)cc1 (configuration not stated)	-14%	?	2%	3%	-24%	25µM*
CCOC(=O)c1c(-n2c(C)cc(/C=C3\C(=O)NC(=O)N(C)C3=O)c2C)sc2c1CCCC2	?	?	8%	2.7µM*	-2%	?
Cn1c(O)c(C=Nc2ccccc2-c2ccccc2)c(=O)n(C)c1=O	5%	0%	34%	-5%	nt	4%
O=C(Nc1ccc2nc(-c3cccs3)c(-c3cccs3)nc2c1)N1CCCCC1	32%	13%	57%	nt	nt	nt
CC(=O)Nc1ccc(OCCF)cc1	-13%	-6%	-3%	-6%	12%	-13%
CC[N+]12CCC(CC1)C(=C(c1ccccc1)c1ccccc1)C2	-12%	-12%	44%	-21%	39%	24%
CC(C)C[C@H]1C(=O)N2CCC[C@H]2[C@]2(O)O[C@](NC(=O)[C@@H]3C=C4c5cccc6[nH]c(Br)c(c56)C[C@H]4N(C)C3)(C(C)C)C(=O)N12	28µM*!	nt	nt	nt	nt	nt
CCOC(=O)c1c(/N=C/c2c(O)n(-c3ccccc3F)c(=S)[nH]c2=O)sc2c1CCCC2	?	?	-5%	24µM*	nt	?
SMILES	VDR inhibitor	JMJD2A Tudor inh	HP1b chromo inh	PLK1 PBD block	L3MBTL1 inh	BAZ2B inh
O=C(Nc1ccc(F)cc1)c1c(O)c2c(n(Cc3ccccc3)c1=O)CCCC2	-11%	?	24%	27µM*	35%	19%
CC1(C)c2[nH]c3ccccc3c2C[C@@H]2C(=O)N(Cc3ccccc3F)C(=O)N21	-27%	?	2%	nt	nt	nt
CCN1C[C@@]2(OC(=O)c3ccccc3NC(C)=O)CCC(OC)[C@@]34C5CC6C(OC)C[C@@](O)(C(CC23)[C@@H]14)C5(O)C6OC (some centres not stated)	18%	nt	nt	nt	nt	nt
COc1ccc(N2CCN(CCCN)CC2)cc1	-7%	10µM*	?	-5%	nt	nt
CCC(CC)NC1CCCCC1OC (configuration not stated)	-13%	50µM*	19%	-1%	6%	?
Cc1nn(Cc2ccccc2)c2c1C(c1ccco1)C(C#N)=C(N)O2 (configuration not stated)	1%	-30%	-4%	?	nt	?
O=C(Nc1ccc(Br)cc1C(=O)O)c1ccc2c(c1)C(=O)N(Cc1ccccc1)C2=O	?	50µM*	-26%	?	nt	?
Cc1cc(Oc2cc(NN3CCCCC3)c([N+](=O)[O-])cc2[N+](=O)[O-])ccc1[N+](=O)[O-]	-19%	18µM*	-20%	-8%	?	50µM*
O=C1NC(=O)N(c2ccc3c(c2)OCO3)C(=O)/C1=C/c1ccc(N2CCCC2)o1	8%	-2%	24%	71%	-6%	-35%
CCCC1COC(Cn2cncn2)(c2ccc(Cl)cc2Cl)O1 (configuration not stated)	50µM*!	-18%[57.1 µM]	48%	-13%	1%	-37%
C[C@]12CC[C@@H]3c4ccc(OC(=O)N(CCCl)CCCl)cc4CC[C@H]3[C@@H]1CC[C@@H]2O	50µM*	nt	nt	nt	nt	nt
Cc1nn(-c2ccccc2)c(Cl)c1C1C(C#N)=C(N)Oc2c1c(=O)oc1ccccc21 (configuration not stated)	-8%	-16%	8%	0%	-14%[11.4 µM]	3%
O=C1CCC[C@H]2[C@@H]3CCCN4CCC[C@H](CN12)[C@H]34	-1%	nt	nt	nt	nt	nt
CC(=O)N1CCN(Cc2ccc(Cl)nc2)CC1	3%	1%	16%	0%	nt	-3%
CCOC(=O)CC(NC(=O)C(Cc1ccc(N(CCCl)CCCl)cc1)NC(C)=O)C(=O)OCC (configuration not stated)	?	13µM*	?	6µM*	-6%	20µM*

Source: PubChem
